Assay results reported in PubChem BioAssay (Tox21).
Values joined by “and” are separate entries in the source; they are usually repeats but may differ in a detail not shown here. Equal values may be shown once. Records with an inconclusive call do not appear. Where a call stands in place of a potency, no number is given. Where a structure was tested more than once in an assay, its records may differ in their call. Active and inactive are the calls of the source. Unless noted, calls come from the whole dose curve.

Key:
[1] = qHTS assay to identify small molecule agonists of the vitamin D receptor (VDR) signaling pathway - cell viability counter screen (AID 743224; active = well fitted curve in the direction sought with a large enough effect in the repeat runs; an effect the other way counts as inactive or inconclusive; note: nearly all actives have a fitted effect of over 50% in size; note: potency is the fitted concentration of half-maximal effect)
Outline: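 Here cell health was gauged by luminescent ATP detection (CellTiter-Glo, 30 min RT) in VDR-bla cells that had been incubated with test compounds for 16 h at 37C and 5% CO2.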

[2] = qHTS assay to identify small molecule antagonists of the vitamin D receptor (VDR) signaling pathway - cell viability counter screen (AID 743225; active = well fitted curve in the direction sought with a large enough effect in the repeat runs; an effect the other way counts as inactive or inconclusive; note: nearly all actives have a fitted effect of over 50% in size)
Outline: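 Read-out: CellTiter-Glo luminescence measured 30 min after reagent addition at room temperature. Cells were VDR-bla HEK 293T exposed 16 h at 37C, 5% CO2, to compound with 3 nM final calcitriol agonist.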

[3] = qHTS assay to identify small molecule agonists of the NFkB signaling pathway (AID 1159509; active = well fitted curve in the direction sought with a large enough effect in the signal ratio in the repeat runs, not every such curve was filed as active; the % refers to the signal ratio; note: series mostly up to about 61 µM)
Outline: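 ME-180 NFkB-bla, 2,000 cells/well, overnight plating; cpd pinned in DMSO, 5 h 37 C; B/G FRET substrate 1.5 h RT; ex 405, em 460/530 nm.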

[4] = qHTS assay to identify small molecule agonists of the NFkB signaling pathway - cell viability counter screen (AID 1159515); note: series mostly up to about 61 µM; nearly all actives have a fitted effect of over 55% in size
Outline: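 5 hr compound treatment of NFkB-bla ME-180 cells (2,000/well, seeded overnight beforehand), followed by reporter substrate for 1.5 hr. CellTiter-Glo added afterward; luminescence after 30 min RT.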

[5] = qHTS assay to identify small molecule agonists of the endoplasmic reticulum stress response signaling pathway - cell viability counter screen (AID 1159517); note: nearly all actives have a fitted effect of over 50% in size; note: potency is the fitted concentration of half-maximal effect
Outline: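 CellTiter-Glo was added to wells already read for beta-lactamase FRET, and luminescence was recorded 30 min later. Cells: ESRE-bla HeLa, 1,500 per well, compound exposure 5 hr at 37 C.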

[6] = qHTS assay to identify small molecule antagonists of the retinoid-related orphan receptor gamma (ROR-gamma) signaling pathway - cell viability counter screen (AID 1159520; active = well fitted curve in the direction sought with a large enough effect in the repeat runs; an effect the other way counts as inactive or inconclusive; note: nearly all actives have a fitted effect of over 50% in size; note: potency is the fitted concentration of half-maximal effect)
Outline: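 Tet-on ROR gamma CHO cells (1,000/well) were plated 4 hr, given compounds in DMSO for 2 hr at 37 C, then induced with 1 uM final doxycycline for 16 hr. Viability was read as ATP by CellTiter-Glo luminescence after 30 min.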

[7] = molecular target: Nuclear receptor ROR-gamma (Homo sapiens) (UniProt P51449); experiment: qHTS assay to identify small molecule antagonists of the retinoid-related orphan receptor gamma (ROR-gamma) signaling pathway (AID 1159521; active = well fitted curve in the direction sought with a large enough effect in the repeat runs; an effect the other way counts as inactive or inconclusive; note: nearly all actives have a fitted effect of over 50% in size; note: potency is the fitted concentration of half-maximal effect)
Outline: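 CHO Tet-on RORγ, RORE-luc reporter. Cpd 2 h pre-incubation, then dox hyclate 1 uM final, 16 h, 37 C/5% CO2. ONE-Glo luminescence; decrease = antagonist.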

[8] = qHTS assay to identify small molecule agonists of the AP-1 signaling pathway - cell viability counter screen (AID 1159525); note: nearly all actives have a fitted effect of over 55% in size; note: potency is the fitted concentration of half-maximal effect
Outline: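 ME-180 AP-1-bla, 2500 cells/well, Opti-MEM + 0.5% dialyzed FBS; overnight 37 °C; cpd 15-pt titration, 5 h 37 °C; CellTiter-Glo 30 min RT; luminescence read; normalised to TOAB and DMSO controls.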

[9] = qHTS assay to identify small molecule agonists of the AP-1 signaling pathway (AID 1159526)
[10] = qHTS assay to identify small molecule agonists of the endoplasmic reticulum stress response signaling pathway (AID 1159516; active = well fitted activation curve with a large enough effect in the signal ratio in the repeat runs, not every such curve was filed as active; the % refers to the signal ratio)
Outline: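 Reporter HeLa cells (ESRE-beta-lactamase) underwent 5 hr compound incubation at 37 C and 5% CO2 in quantitative HTS format. Detection followed 2 hr of FRET substrate loading at room temperature.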

Row | Compound | Potency [1] | Potency [2] | outcome [3] | Potency [4] | Potency [5] | Potency [6] | Potency [7] | Potency [8] | outcome [9] | Potency [10]
1 | Nc1ncn([C@@H]2O[C@H](CO)[C@@H](O)[C@H]2O)c(=O)n1 | inactive | inactive | inactive | inactive | inactive | 3.44 µM (active) and 4.22 µM (active) | 1.72 µM (active) and 3.35 µM (active) | inactive | inactive | 
2 | CN(C)C(=N)N=C(N)N | inactive | inactive | inactive | inactive | inactive | inactive |  | inactive | inactive | inactive
3 | Nc1ccc(Nc2ccccc2)cc1 | inactive | inactive | inactive | inactive | inactive | inactive | inactive and 27.3 µM (active) | inactive |  | inactive
4 | COc1cc([C@@H]2c3cc4c(cc3[C@H](O)[C@H]3COC(=O)[C@H]23)OCO4)cc(OC)c1OC | inactive |  | inactive | inactive | inactive | inactive | 0.0306 µM (active) | inactive |  | 
5 | c1ccc2c(c1)Oc1ccccc1S2 | inactive |  | inactive | inactive | inactive | inactive | inactive | inactive |  | inactive
6 | Nc1ccccc1N | inactive | inactive | inactive | inactive | inactive | inactive | inactive | inactive | inactive | 
7 | OC1CCCCCCCCCCC1 | inactive |  | inactive | inactive | inactive | inactive | inactive | inactive |  | 
8 | CCC(C)(O)CCCC(C)C (stereo unspecified) | inactive |  | inactive | inactive | inactive | inactive |  | inactive | inactive | inactive
9 | O=C(Nc1ccc(Cl)cc1)Nc1ccc(Cl)c(Cl)c1 | 19.4 µM (active) and 11 µM (active) |  | inactive | inactive | inactive | 17.1 µM (active) | 17.2 µM (active) | inactive |  | inactive
10 | CCCCOCCOCCOCCO | inactive | inactive | inactive | inactive |  | inactive | inactive | inactive | inactive | inactive
11 | S=C(NC1CCCCC1)NC1CCCCC1 | 24.5 µM (active) | inactive | inactive | inactive | inactive | inactive | 48.6 µM (active) | inactive |  | 
12 | Oc1ccc(O)cc1 | inactive | inactive | inactive |  | inactive |  | 21.6 µM (active) and 38.6 µM (active) and 23.7 µM (active) | inactive | inactive | 
13 | CC(=O)O[C@]1(C(C)=O)CC[C@H]2[C@@H]3C=C(Cl)C4=CC(=O)[C@@H]5C[C@@H]5[C@]4(C)[C@H]3CC[C@@]21C | 48.9 µM (active) and inactive |  | inactive | inactive | inactive | inactive |  | inactive | inactive | inactive
14 | CC(=O)Oc1ccccc1C(=O)Nc1ncc([N+](=O)[O-])s1 | 12.6 µM (active) |  | inactive | inactive | 889 nM (active) and inactive | 3.93 µM (active) and 5.31 µM (active) | inactive | inactive | inactive | 
15 | c1ccc2cc(Nc3ccc(Nc4ccc5ccccc5c4)cc3)ccc2c1 | inactive | inactive | inactive | inactive | inactive | inactive | inactive | inactive | inactive | 
16 | C=C(C)C1CC=C(C)CC1 (stereo unspecified) | inactive | inactive |  | inactive | inactive | inactive |  | inactive | inactive | inactive
17 | c1ccc2sc(SSN3CCOCC3)nc2c1 | 19.5 µM (active) and 49 µM (active) |  | inactive | inactive | inactive | 27.3 µM (active) | 19.3 µM (active) and 54.5 µM (active) | inactive |  | 
18 | CN(C)CCN(Cc1cccs1)c1ccccn1 | inactive | inactive | inactive | inactive | inactive | inactive |  | inactive |  | inactive
19 | Cc1cccc([N+](=O)[O-])c1C | inactive |  | inactive | inactive | inactive | inactive |  | inactive | inactive | inactive
20 | O=C=Nc1ccc(Cc2ccc(N=C=O)cc2)cc1 | inactive | inactive | inactive | inactive | inactive | inactive | inactive | inactive | inactive | 
21 | C#C[C@]1(O)CC[C@H]2[C@@H]3CCC4=Cc5oncc5C[C@]4(C)[C@H]3CC[C@@]21C | 54.9 µM (active) and inactive | inactive | inactive |  | inactive | inactive | 17.2 µM (active) and 16.8 µM (active) | 54.9 µM (active) and inactive | inactive | inactive
22 | c1ccc(Nc2ccccc2)cc1 | inactive | inactive | inactive | inactive | inactive | 54.4 µM (active) and inactive | 13.7 µM (active) and inactive | inactive |  | inactive
